# Laboratory results taken from the supplement of paper PMC8728848.
# The full list was thinned out, with the strongest signals kept by preference.
# B1: AntigenI/IIC123 (Streptococcus mutans), C9E3B4 (protein)
# chain: MASMTGGQQMGRIHFHYFKLAVQPQVNKEIRNNNDINIDRTLVAKQSVVKFQLKTADLPAGRDETTSFVLVDPLPSGYQFNPEATKAASPGFDVTYDNATNTVTFKATAATLATFNADLTKSVATIYPTVVGQVLNDGATYKNNFTLTVNDAYGIKSNVVRVTTPGKPNDPDNPNNNYIKPTKVNKNENGVVIDGKTVLAGSTNYYELTWDLDQYKNDRSSADTIQKGFYYVDDYPEEALELRQDLVKITDANGNEVTGVSVDNYTNLEAAPQEIRDVLSKAGIRPKGAFQIFRADNPREFYDTYVKTGIDLKIVSPMVVKKQMGQTGGSYENQAYQIDFGNGYASNIIINNVPKINPKKDVTLTLDPADTNNVDGQTIPLNTVFNYRLIGGIIPADHSEELFEYNFYDDYDQTGDHYTGQYKVFAKVDITFKDGSIIKSGAELTQYTTAEVDTAKGAITIKFKEAFLRSVSIDSAFQAESYIQMKRIAVGTFENTYINTVNGVTYSSLEHHHHHH
# What was measured:
# Experiment in all cases: glycan array binding signal (z-score within array); higher = stronger binding
# Conditions in all cases: glycan notation: IUPAC condensed, linker removed
# [1] = biological target: Fuc(a1-2)Gal(b1-3)GlcNAc(b1-3)[Fuc(a1-2)Gal(b1-3)GlcNAc(b1-6)]GalNAc
# Procedure, shortened: (§1)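 The binding signal is a Z-score computed within each array. Data were drawn from 3228 arrays in the Consortium for Functional Glycomics database, restricted to those with a known protein sequence. Scores were averaged over arrays of the same protein sequence at different concentrations or buffers, and over linkers, and negative values can be taken as non-binding.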
# [2] = biological target: Fuc(a1-2)Gal(b1-3)[Fuc(a1-4)]GlcNAc(b1-3)[Gal(b1-4)GlcNAc(b1-6)]Gal(b1-4)Glc
# Procedure, shortened: as §1
# [3] = biological target: Fuc(a1-2)Gal(b1-4)GlcNAc(b1-3)Gal(b1-4)GlcNAc(b1-3)Gal(b1-4)GlcNAc
# Procedure, shortened: as §1
# [4] = biological target: Fuc(a1-2)Gal(b1-4)GlcNAc(b1-6)GalNAc
# Procedure, shortened: as §1
# [5] = biological target: Fuc(a1-2)[Gal(a1-3)]Gal(b1-3)GlcNAc(b1-2)Man(a1-3)[Fuc(a1-2)[Gal(a1-3)]Gal(b1-3)GlcNAc(b1-2)Man(a1-6)]Man(b1-4)GlcNAc(b1-4)[Fuc(a1-6)]GlcNAc
# Procedure, shortened: as §1
# [6] = biological target: Fuc(a1-2)[Gal(a1-3)]Gal(b1-3)GlcNAc(b1-6)GalNAc
# Procedure, shortened: as §1
# [7] = biological target: Fuc(a1-2)[GalNAc(a1-3)]Gal(b1-3)GlcNAc(b1-3)GalNAc
# Procedure, shortened: as §1
# [8] = biological target: Fuc(a1-3)[Gal(b1-4)]GlcNAc(b1-2)Man(a1-3)[Fuc(a1-3)[Gal(b1-4)]GlcNAc(b1-2)Man(a1-6)]Man(b1-4)GlcNAc(b1-4)GlcNAc
# Procedure, shortened: as §1
# [9] = biological target: Gal(a1-3)Gal(b1-3)GlcNAc(b1-2)Man(a1-3)[Gal(a1-3)Gal(b1-3)GlcNAc(b1-2)Man(a1-6)]Man(b1-4)GlcNAc(b1-4)GlcNAc
# Procedure, shortened: as §1
# [10] = biological target: Gal(a1-3)Gal(b1-3)[Fuc(a1-4)]GlcNAc(b1-2)Man(a1-3)[Gal(a1-3)Gal(b1-3)[Fuc(a1-4)]GlcNAc(b1-2)Man(a1-6)]Man(b1-4)GlcNAc(b1-4)GlcNAc
# Procedure, shortened: as §1
# Gal(b1-2)Gal = biological target: Gal(b1-2)Gal
# Procedure, shortened: as §1
# Gal(b1-3)Gal = biological target: Gal(b1-3)Gal
# Procedure, shortened: as §1
# [11] = biological target: Gal(b1-3)GalNAc(a1-3)[Fuc(a1-2)]Gal(b1-4)GlcNAc
# Procedure, shortened: as §1
# [12] = biological target: Gal(b1-3)GlcNAc(a1-6)Gal(b1-4)GlcNAc
# Procedure, shortened: as §1
# [13] = biological target: Gal(b1-3)[Fuc(a1-4)]GlcNAc(b1-6)GalNAc
# Procedure, shortened: as §1
# [14] = biological target: Gal(b1-3)[GlcNAc(b1-6)]GalNAc
# Procedure, shortened: as §1
# [15] = biological target: Gal(b1-4)GlcNAc(b1-2)Man(a1-3)[Gal(b1-4)GlcNAc(b1-2)Man(a1-6)][GlcNAc(b1-4)]Man(b1-4)GlcNAc(b1-4)[Fuc(a1-6)]GlcNAc
# Procedure, shortened: as §1
# [16] = biological target: Gal(b1-4)GlcNAc(b1-2)Man(a1-3)[GlcNAc(b1-2)Man(a1-6)]Man(b1-4)GlcNAc(b1-4)GlcNAc
# Procedure, shortened: as §1
# [17] = biological target: Gal(b1-4)GlcNAc(b1-2)[Gal(b1-4)GlcNAc(b1-4)]Man(a1-3)[GlcNAc(b1-4)][Gal(b1-4)GlcNAc(b1-2)[Gal(b1-4)GlcNAc(b1-6)]Man(a1-6)]Man(b1-4)GlcNAc(b1-4)GlcNAc
# Procedure, shortened: as §1
# [18] = biological target: Gal(b1-4)GlcNAc(b1-3)Gal(b1-3)GalNAc
# Procedure, shortened: as §1
# [19] = biological target: Gal(b1-4)GlcNAc(b1-3)Gal(b1-4)GlcNAc(b1-2)[Gal(b1-4)GlcNAc(b1-3)Gal(b1-4)GlcNAc(b1-6)]Man(a1-6)[Gal(b1-4)GlcNAc(b1-3)Gal(b1-4)GlcNAc(b1-2)Man(a1-3)]Man(b1-4)GlcNAc(b1-4)[Fuc(a1-6)]GlcNAc
# Procedure, shortened: as §1
# [20] = biological target: Gal(b1-4)GlcNAc(b1-3)Gal(b1-4)GlcNAc(b1-3)Gal(b1-4)GlcNAc(b1-2)Man(a1-3)[Gal(b1-4)GlcNAc(b1-3)Gal(b1-4)GlcNAc(b1-3)Gal(b1-4)GlcNAc(b1-2)Man(a1-6)]Man(b1-4)GlcNAc(b1-4)GlcNAc
# Procedure, shortened: as §1
# [21] = biological target: Gal(b1-4)GlcNAc(b1-3)Gal(b1-4)GlcNAc(b1-3)Gal(b1-4)GlcNAc(b1-2)Man(a1-3)[Gal(b1-4)GlcNAc(b1-3)Gal(b1-4)GlcNAc(b1-3)Gal(b1-4)GlcNAc(b1-2)Man(a1-6)]Man(b1-4)GlcNAc(b1-4)[Fuc(a1-6)]GlcNAc
# Procedure, shortened: as §1
# [22] = biological target: Gal(b1-4)GlcNAc(b1-3)Gal(b1-4)GlcNAc(b1-3)Gal(b1-4)GlcNAc(b1-2)[Gal(b1-4)GlcNAc(b1-3)Gal(b1-4)GlcNAc(b1-3)Gal(b1-4)GlcNAc(b1-6)]Man(a1-6)[Gal(b1-4)GlcNAc(b1-3)Gal(b1-4)GlcNAc(b1-3)Gal(b1-4)GlcNAc(b1-2)Man(a1-3)]Man(b1-4)GlcNAc(b1-4)[Fuc(a1-6)]GlcNAc
# Procedure, shortened: as §1
# [23] = biological target: Gal(b1-4)GlcNAc(b1-3)Gal(b1-4)GlcNAc(b1-3)Gal(b1-4)GlcNAc(b1-3)Gal(b1-4)GlcNAc(b1-2)[Gal(b1-4)GlcNAc(b1-3)Gal(b1-4)GlcNAc(b1-3)Gal(b1-4)GlcNAc(b1-3)Gal(b1-4)GlcNAc(b1-6)]Man(a1-6)[Gal(b1-4)GlcNAc(b1-3)Gal(b1-4)GlcNAc(b1-3)Gal(b1-4)GlcNAc(b1-3)Gal(b1-4)GlcNAc(b1-2)Man(a1-3)]Man(b1-4)GlcNAc(b1-4)[Fuc(a1-6)]GlcNAc
# Procedure, shortened: as §1
# [24] = biological target: Gal(b1-4)GlcNAc(b1-3)Gal(b1-4)GlcNAc(b1-3)Gal(b1-4)GlcNAc(b1-3)Gal(b1-4)GlcNAc(b1-3)Gal(b1-4)GlcNAc(b1-2)[Gal(b1-4)GlcNAc(b1-3)Gal(b1-4)GlcNAc(b1-3)Gal(b1-4)GlcNAc(b1-3)Gal(b1-4)GlcNAc(b1-3)Gal(b1-4)GlcNAc(b1-6)]Man(a1-6)[Gal(b1-4)GlcNAc(b1-3)Gal(b1-4)GlcNAc(b1-3)Gal(b1-4)GlcNAc(b1-3)Gal(b1-4)GlcNAc(b1-3)Gal(b1-4)GlcNAc(b1-2)Man(a1-3)]Man(b1-4)GlcNAc(b1-4)[Fuc(a1-6)]GlcNAc
# Procedure, shortened: as §1
# Gal3S(b1-4)Glc = biological target: Gal3S(b1-4)Glc
# Procedure, shortened: as §1
# [25] = biological target: Gal3S(b1-4)[Fuc(a1-3)]Glc6S
# Procedure, shortened: as §1
# Gal6S(b1-4)Glc = biological target: Gal6S(b1-4)Glc
# Procedure, shortened: as §1
# GalNAc3S(b1-4)GlcNAc = biological target: GalNAc3S(b1-4)GlcNAc
# Procedure, shortened: as §1
binder,measurement,setting,value
B1,glycan array binding signal (z-score),[1],3.07
same,glycan array binding signal (z-score),[2],-0.704
same,glycan array binding signal (z-score),[3],-0.137
same,glycan array binding signal (z-score),[4],3.81
same,glycan array binding signal (z-score),[5],0.417
same,glycan array binding signal (z-score),[6],-1.42
same,glycan array binding signal (z-score),[7],2.85
same,glycan array binding signal (z-score),[8],-0.441
same,glycan array binding signal (z-score),[9],3.54
same,glycan array binding signal (z-score),[10],3.25
same,glycan array binding signal (z-score),Gal(b1-2)Gal,-0.762
same,glycan array binding signal (z-score),Gal(b1-3)Gal,-1.1
same,glycan array binding signal (z-score),[11],-0.841
same,glycan array binding signal (z-score),[12],-1.82
same,glycan array binding signal (z-score),[13],1.06
same,glycan array binding signal (z-score),[14],0.715
same,glycan array binding signal (z-score),[15],-1.3
same,glycan array binding signal (z-score),[16],-0.939
same,glycan array binding signal (z-score),[17],0.437
same,glycan array binding signal (z-score),[18],0.003
same,glycan array binding signal (z-score),[19],4.84
same,glycan array binding signal (z-score),[20],2.33
same,glycan array binding signal (z-score),[21],3.9
same,glycan array binding signal (z-score),[22],3.08
same,glycan array binding signal (z-score),[23],2.31
same,glycan array binding signal (z-score),[24],4.43
same,glycan array binding signal (z-score),Gal3S(b1-4)Glc,-0.499
same,glycan array binding signal (z-score),[25],2.84
same,glycan array binding signal (z-score),Gal6S(b1-4)Glc,-0.033
same,glycan array binding signal (z-score),GalNAc3S(b1-4)GlcNAc,-1.45
